For 22 compounds, activation results are on record in PubChem BioAssay AID504692 (The Scripps Research Institute Molecular Screening Center, 2011).

The whole screen tested about 340,000 compounds, of which about 2,000 (0.59%) were called active. Rule as the data show it: active = activation mostly above about 9.5% (no sharp cut-off); inactive = mostly below about 7.6%. For the sample, actives were picked, then their nearest neighbours and some compounds at random.

The target of this test is 5-hydroxytryptamine receptor 5A (Homo sapiens) (UniProt P47898). The test can be described thus: HTR5A agonists in luminescence cell assay, primary screen, counter-screen for OPRM1-OPRD1 heterodimer agonist project, full-deck HTS (AID 504692).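 Also: 0% = cells with vehicle only and 100% = reference agonist.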 The settings on record: cell-based, at 9.3 µM, hits give high values. On the technique in general: Counterscreens check selectivity or assay interference.
5-hydroxytryptamine receptor 5A (Homo sapiens), sequence (P47898 whole entry, looked up): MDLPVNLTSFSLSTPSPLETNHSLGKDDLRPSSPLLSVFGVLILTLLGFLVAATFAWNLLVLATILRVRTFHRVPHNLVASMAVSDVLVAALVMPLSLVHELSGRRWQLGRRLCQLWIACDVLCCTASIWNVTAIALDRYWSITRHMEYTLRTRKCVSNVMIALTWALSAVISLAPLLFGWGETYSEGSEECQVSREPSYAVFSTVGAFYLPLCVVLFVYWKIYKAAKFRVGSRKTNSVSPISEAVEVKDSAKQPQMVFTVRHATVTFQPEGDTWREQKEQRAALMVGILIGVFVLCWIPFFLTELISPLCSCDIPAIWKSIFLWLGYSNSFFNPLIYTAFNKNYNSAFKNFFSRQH
Regarding `CCCN(CC1CC1)C(=S)NC(=O)c1ccccc1Br`, the activation was -3.6% (inactive).

As for `Cc1onc(C(=O)Nc2ccc3c(c2)OCO3)c1[N+](=O)[O-]`, the activation was 14.2% (active). As for `COc1ccc(N(C(=O)c2cccnc2)S(=O)(=O)c2ccc(OC)c(OC)c2)cc1`, the figure is 6.11% (inactive); as for `C/C(=N\NC(=O)CNc1cccc2ccccc12)c1ccc(Br)s1`, 46.5% (active).

On to `CNC(=S)N/N=C/c1ccc(OCc2ccccc2)c(Br)c1`, for which the activation was 14.9% (active). `Cc1ccc2nc(SC(C)C(=O)NCc3ccco3)[nH]c2c1` (configuration not stated): the activation is -4.41% (inactive).

For `N#CCCN(C(=O)COC(=O)c1ccc(S(=O)(=O)N2CCCCCC2)cc1)c1ccccc1`, the activation was -3.52% (inactive). As to `COCCCn1c(-c2cccs2)nc2nc3ccccc3nc21`, the activation was -0.51% (inactive). Then `COc1ccccc1C(=O)NCCC(=O)NC(C)CCc1ccccc1` (configuration not stated), with 5.98% (inactive). Then `Fc1ccccc1-c1cc2cc3c(cc2cn1)OCO3`, with 7.94% (inactive). As for `O=S(=O)(Nc1ccccc1Br)c1cccs1`, the figure is 8.11% (inactive); as for `Cc1cccc(NC(=O)CN2CCCN(S(=O)(=O)c3ccc(Br)s3)CC2)c1`, 0.97% (inactive).

Regarding `N#Cc1c(C(F)(F)F)cc(-c2ccc(Cl)cc2)nc1SCC(=O)O`, the activation was -1.06% (inactive).

Regarding `CCc1nnc(NC(=O)c2cc(S(=O)(=O)N3CCCCC3)ccc2C)s1`, the activation is 3.55% (inactive).

Turning to `Cc1ccc2[nH]cc(CCCN3C(=O)c4ccccc4C3=O)c2c1`, the activation was -1.1% (inactive).

With `COc1cccc(C(=O)NNS(=O)(=O)c2ccc(F)cc2)c1`, the activation was -2.33% (inactive). Then `O=C(Nn1cnnc1)c1cc(Cl)ccc1Cl`, with -1.93% (inactive). As for `Cc1ccc(CN2C(=O)N/C(=C/c3cc(C)n(-c4ccccn4)c3C)C2=O)cc1`, the figure is 1.53% (inactive). On to `CCOC(=O)CC1=CC(=O)Nc2ccccc2N1`, for which the activation is 6.62% (inactive). For `COc1cccc2cc(-c3cc(=O)oc4cc(C)c(O)cc34)oc12`, the activation is 1.11% (inactive). Then `Cc1ccc(Cn2c(SCC(=O)N/N=C/c3ccccc3OCC(=O)O)nc3ccccc32)cc1`, with 13.2% (active).

Take `C#CCOCCOCCOCCNc1nc(N2CCN(C(=O)Cn3cc(CCO)nn3)CC2)nc(N2CCN(C(=O)Cn3cc(CCCN=C(N)N)nn3)CC2)n1`: the activation is -2.92% (inactive).
